Screening data deposited in PubChem by National Center for Advancing Translational Sciences (NCATS).
Marburg entry inh: inhibitors of Marburg virus binding or cell entry. Marburg virus pseudotyped entry inhibition, cell reporter. Potency, µM (series often up to 37.8 µM), for inactives: at the top dose activity change, negative = inhibition, most hits filed as inhibitors. 1.8% of 300,000 active. AID 540276; calls by dose curve; tested in HEK293 cells; also: potency is read from the fitted curve at half-maximal effect
HCV inhibitor: inhibitors of hepatitis C virus infection; 3.4% of 340,000 active; Potency, µM (series often up to 41.8 µM), for the others: at the highest dose activity change, negative = inhibition, most hits filed as inhibitors; Huh7.5.1 HCVcc-Cre infection, luciferase reporter, 44 h; active = well fitted inhibition curve with a large enough effect; inconclusive = small, poorly fitted or top-dose-only effect, or another doubt; inactive = no such curve, though single readings can be large or run the other way; also: potency is read from the fitted curve at half-maximal effect
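Seed cells (1,000/well) for 4 h; treat with compound and infect with HCVcc-Cre, moi about 0.5. Incubate 44 h, then detect luciferase activity.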
HCMV antiviral: human cytomegalovirus inhibition; AID 1259415; 4.5% of 410,000 active; activity change, negative = inhibition, % at 57.5 µM; HFF cells, HCMV-luciferase reporter, 72 h; stronger effect = lower value; in the data active = activity change below about -60%; inconclusive = no clear call, values can overlap the other calls; inactive = above about -39%
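Two compound doses tested in HFFs infected with HCMV-luciferase, MOI 1 PFU/cell, 72 h at 37C. Lysate luminescence read with OneGlo; data normalized against buffer-only and 10uM Salinomycin inhibitor controls.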
LASV entry inh: Lassa virus entry inhibition. Potency, µM (titrated, usually from 37.9 µM), inactives show top-dose activity change, negative = inhibition, hits mostly inhibitors. AID 540256. Lassa virus pseudotype entry inhibition, cell reporter. 1.2% of 300,000 active; calls by dose curve; tested in HEK293 cells; also: potency is read from the fitted curve at half-maximal effect; nearly all actives have a fitted effect of over 50% in size
FMDV antiviral: antivirals against foot and mouth disease virus | Potency, µM (doses to about 57.9 µM), for inactives: at the highest dose activity change, negative = inhibition, actives largely listed as inhibitors | FMDV antiviral cell-based qHTS | 1.2% of 410,000 active; calls by dose curve; tested in HEK293T cells; also: read-out not given here; potency is read from the fitted curve at half-maximal effect; nearly all actives have a fitted effect of over 45% in size
* = called active by the depositor; ? = inconclusive; . = no result given; ! = a repeat was not active; [ ] = remark or other dose. An excerpt weighted towards active compounds, which were near 7.9% of everything screened. % is scaled to controls: 0 for no effect and ±100 for the full control effect.

SMILES	Marburg entry inh	HCV inhibitor	HCMV antiviral	LASV entry inh	FMDV antiviral
O=C(Cc1cccs1)Nc1ccc(F)c(S(=O)(=O)N2CCOCC2)c1	.	?	52	.	2%
COc1cc(-c2ccc(Cl)cn2)cc2c1OCCN(S(=O)(=O)C[C@]13CC[C@H](CC1=O)C3(C)C)C2	.	.	.	.	-3%
COc1ccc(C(=O)Nc2ccc(-c3nc4cc(C)ccc4o3)c(O)c2)cc1	.	.	25	-17%[46.1 µM]	-21%
CC(C)C(NC(=O)Cc1ccccc1)C(=O)N1CCN(c2cccc(Cl)c2)CC1 (centres undefined)	.	11µM*	-101*	.	?
CCCNC(=O)N1[C@@H]2Cn3c(cccc3=O)[C@H]1[C@@H](C(=O)NCC(F)(F)F)[C@@H]2CO	.	.	9	.	.
Cc1cc(O)c2c(c1O)C(=O)C(O)=C(O)C2=O	.	.	.	.	-19%
CN(CCO)C(=O)c1cn(C2CCN(Cc3ccc(C(F)(F)F)cc3)CC2)nn1	.	.	.	.	-1%
CCOC(=O)c1c(C)[nH]c(C(=O)OCc2ccc(F)cc2)c1C	?	?	45	?	20%
Cc1ccccc1C(=O)Nc1cccc(-c2cn3ccccc3n2)c1	?	14µM*	-28	?	?
O=C(Nc1cccnc1)C1Cc2c(-c3ccccc3Oc3ccccc3)ccnc2O1 (centres undefined)	.	.	-35	.	?
CN1CCN(c2ccc(NC(=O)c3ccc([N+](=O)[O-])o3)cc2Cl)CC1	11µM*	22µM*	-101*	?	0%
CCC(NC(=O)c1cc(COc2ccc(F)cc2Cl)on1)c1ccncc1 (centres undefined)	.	4µM*	?	.	-15%
Cc1onc(-c2ccccc2)c1C(=O)OCC(=O)Nc1ccc(Cl)cc1	.	10µM*	6	.	0%
O=C(CCN1C(=O)/C(=C/c2ccccc2Cl)SC1=S)N1CCCC1	-15%[46.1 µM]	?	-21	0%	?
O=C(CCl)Nc1sccc1C(=O)c1ccccc1	9%[46.1 µM]	2%	-14	9%	20µM*
CCOC(=O)c1[nH]c(C)c(C(=O)OCC(=O)NC(=O)NC(C)(C)C)c1C	-10%	?	-8	21%	9%
Cc1cc(C)n(-c2ccc(C(=O)N3CCN(S(=O)(=O)c4cccc(Br)c4)CC3)cc2)n1	.	7.9µM*	-64*	.	?
N#Cc1cc(Oc2ccccc2)c(-n2nnc3ccccc32)cc1C#N	-6%	10%	20	-7%	-5%
O=C(COc1ccccc1)Nc1nc(-c2ccncc2)cs1	?	-9%	-13	-16%	28µM*
COC(=O)C1CCCCN1C(=O)c1cc(COc2cccc3cnccc23)on1 (centres undefined)	.	.	-92*	.	.
COC(=O)Nc1ccc(S(=O)(=O)N2CCC(C)CC2)cc1	2%	14%	-40	6%	-3%
O=C(c1ccccc1Cl)N1N=C(c2ccc(Br)cc2)CC1c1nc2ccccc2[nH]1 (centres undefined)	?	11µM*	-10	?	-2%
CC(=O)c1ccc(NC(=S)N2CCCC(C(F)(F)F)C2)cc1 (centres undefined)	-14%[46.1 µM]	20%	-8	24%	20%
Cc1ccc(-n2ncc3c(N4CCN(c5ccccc5)CC4)ncnc32)c(C)c1	-16%	4.5µM*	-82*	?	3.2µM*
Cc1nc(SCC(=O)Nc2ccc(F)cc2)c(C#N)c(C)c1CC(=O)c1ccc(Br)cc1	?	13%	-14	11µM*	-16%
SMILES	Marburg entry inh	HCV inhibitor	HCMV antiviral	LASV entry inh	FMDV antiviral
Cc1ccc(S(=O)(=O)N(C)CCCC(=O)Nc2ccncc2)cc1	.	5.6µM*	-32	.	?
COc1ccc(CNC(=O)C(C)OC(=O)CO/N=C(\C)c2ccc3c(c2)OCO3)cc1 (centres undefined)	3%	15%	-33	-1%	-22%
CCn1c(SCC(=O)Nc2nc(-c3ccc(C)cc3)cs2)nnc1-c1ccccc1O	?	6.3µM*	-70*	?	16µM*
COC(=O)c1ccc(Nc2cc(C)nc3ccc(C)cc23)cc1	13µM*	10µM*	3	?	0%
COc1ccccc1N1CCN(c2ncnc3c2cnn3-c2cc(Cl)ccc2C)CC1	.	.	?	-8%[46.1 µM]	11µM*
O=C1NC(=Nc2ccc(O)cc2)S/C1=C/c1ccco1	?	?	-1	4.6µM*	5%
COc1ccc(C2CC(c3cccc(Cl)c3)=NN2c2ccc(S(N)(=O)=O)cc2)cc1 (centres undefined)	.	13µM*	1	.	?
C/C=C/c1ccc(OCCCNC2CCCC2)c(OC)c1	?	0.89µM*	1	?	0%
Cc1ccc(S(=O)(=O)NC(=O)COc2ccc([N+](=O)[O-])cc2)cc1	?	16%	-13	-5%	-14%
CCOC(=O)Nc1ccc2c(c1)N(C(=O)N1CCN(C)CC1)c1ccccc1S2	?	-16%	-4	5%	0%
Cc1nn(C)c(C)c1/C=C(/C(=O)C(C)(C)C)n1cncn1	?	-8%	-98*	?	-15%
O=C1c2ccccc2C(=O)C1c1ccc2ccccc2n1	?	9%	-30	5.8µM*	?
O=C(CCCCn1c(=O)[nH]c2ccsc2c1=O)N1CCN(c2cccc(C(F)(F)F)c2)CC1	?	.	?	-17%[46.1 µM]	40µM*
CC(O)(c1ccc(F)c(F)c1)c1nc(-c2cccc(F)c2)cs1 (centres undefined)	.	.	-7	.	-18%
COc1ccc(NS(=O)(=O)c2ccc3c(c2)CCN3C(=O)C2CC2)cc1OC	?	.	-30	?	-5%
CCOC(=O)c1c(C)oc2c1C(=O)c1ccccc1C2=O	?	5.6µM*	-15	?	-21%
CCOC(=O)NC(=O)/C(C#N)=N\Nc1ccc(Cl)cc1	6%[46.1 µM]	1%	-8	10%	-2%
O=C(NNc1ccc([N+](=O)[O-])cc1)c1ccco1	.	7%	-17	.	-7%
COc1ccc(F)cc1-c1cc(C(=O)Nc2ccc(C)c(NS(C)(=O)=O)c2)[nH]n1	.	.	-28	.	35µM*
O=C(C(c1ccccc1)c1ccccc1)N1CCCc2ccccc21	14µM*	-17%	-11	-20%	-7%
Cc1cccc(C(=O)N2CCOc3ccc(CN(C)Cc4cc(C5CC5)n[nH]4)cc3C2)n1	.	.	.	.	-8%
Cc1ccc(NC(=O)C2CCN(S(=O)(=O)c3ccc4c(c3)NC(=O)C(C)S4)CC2)cc1C (centres undefined)	?	?	-62*	?	?
O=C(c1cccc(S(=O)(=O)N2CCCCC2)c1)N1CCCCC1	25%	16%	30	14%	11%
COc1cc(OC)c(N(C)S(=O)(=O)c2cccc(C(=O)OCC(=O)N(C)Cc3ccccc3)c2)cc1Cl	.	11µM*	-63*	.	-3%
c1ccc(Cn2ncc3c(N4CCN(c5ccccc5)CC4)ncnc32)cc1	.	.	?	.	22µM*
COC(=O)N/N=C\c1cc2c(cc1Br)OCO2	5%[46.1 µM]	-9%	-2	6%[46.1 µM]	11%
